Structures are written as SMILES.

The target of the assay is Shiga toxin 2 (Escherichia coli O157:H7) (UniProt P09385+P09386). Nature of the assay: E. coli 0.157:H7 Shiga Toxin SOP - stx2 screening assay. It counts as functional. Also noted: scale not given: direction of the effect not stated beside the values. The conditions noted are these: 30 µM.
`O=C(Nc1ccc(CCN2CCC(O)CC2)cc1)Nc1cccnc1`: the Percent Effect was -83.7%.
With `O=C(C1=CCCC1)N1CCC[C@]2(C[C@@H](OCc3ccncc3)CO2)C1` the figure was -14.6%; with `Cc1cnn(CC(C)NCc2csc(-c3ccsc3)n2)c1` (stereo not given), -28%; with `CN(C)CC1CN(Cc2cccc(C(=O)N(C)C)c2)CCO1` (stereo not given), -24.2%.
With `Cn1cc(CN2CCC3(CC2)CC(c2ccncc2)C(=O)N3)cn1` (stereo not given) the figure was -4.24%.
For the compound `CCCc1nc(C(C)(C)NC(=O)C2CC(=O)N(CC3CC3)C2)no1` (stereo not given), the Percent Effect was 20%.
The same measure for `O=C(c1cscn1)N1CCC2(CCN(Cc3nccs3)C2)CC1`: -5.87%; for `O=C(NCCNc1ccc(C(F)(F)F)cn1)c1ccc(Br)cc1F`: 38.5%; for `CC(C)COCC(NC(=O)c1ccccn1)c1ccco1` (stereo not given): 28%.
For `CC(C)Oc1ccccc1C1CC(=O)Nc2c1cnn2C` (stereo not given), the Percent Effect is -6.39%.
With `CNc1nc2c(s1)C(c1c(Cl)cccc1Cl)CC(=O)N2` (stereo not given), the Percent Effect came out at 5.63%.
With `Cc1csc(N2CCN(C(=O)CCC(=O)c3ccc(C)s3)CC2)n1` the figure was 8.56%; with `Cn1cc(C[C@H]2[C@H](N3CCOCC3)CCN2C(=O)c2ccco2)cn1`, -0.123%; with `COc1ccc(C(=O)N2CCC(Nc3cccnn3)CC2)c(OC)c1`, 8.84%.
Take `O=C(CN1CCCC(c2ccc(C(=O)O)cc2)C1)NC1CC1` (stereo not given): the Percent Effect is 6.8%.
The same measure for `c1ccc(-c2noc3c2CN(CC2CC2)CC3)cc1`: -9.68%.
With `CC(C)c1nc(CC(=O)N2CCCC(n3cncn3)C2)cs1` (stereo not given) the figure was -31%; with `Cc1nc(C2CCCN(C(=O)c3ccco3)C2)no1` (stereo not given), -1.79%.
The same measure for `CCCS(=O)(=O)N1CCC2(CN(c3ccsc3)C(=O)CN2C)C1` (stereo not given): -8.23%.
Consider `N#Cc1cc(NS(=O)(=O)c2ccc(C(=O)O)cc2F)ccc1F`, for which the Percent Effect is 9.05%.
With `COc1ncccc1NC(=O)C1CCS(=O)(=O)C1` (stereo not given) the figure was -37.8%.
Consider `CC(NC(=O)NCc1ccc(Cl)cc1)c1ccccn1` (stereo not given), for which the Percent Effect was -27.4%.
The same measure for `CN(Cc1cncnc1)Cc1cn2c(n1)CN(C1CCOC1)CC2` (stereo not given): -15.6%; for `Cc1noc(CN(Cc2ccc3c(c2)OCO3)C2CCCC2)n1`: 30.6%; for `Cn1ccnc1CN1CCCN(C(=O)c2ccc(Cl)o2)CC1`: 17.7%.
Turning to `COCCN(Cc1ccc(F)cc1Cl)C(=O)c1cccc[n+]1[O-]`, the Percent Effect worked out at 0.846%.
With `Cc1cc(CN(C)C(=O)NC2CCS(=O)(=O)C2)no1` (stereo not given) the figure was 14.9%; with `CCN(CC)C(CNS(=O)(=O)c1ccc(C(=O)NC)cc1)c1ccco1` (stereo not given), -17.4%.
Take `Cn1cc(CN2C[C@@H]3COC[C@]3(CNC(=O)c3ccsc3)C2)cn1`: the Percent Effect is -3.31%.
Regarding `O=C(Cn1c(=O)n(Cc2ccco2)c2ncccc21)NC1CCCCC1`, the Percent Effect was -5.4%.
With `CC(Nc1cccc(CN2CCOC2=O)c1)C(=O)N1CCNC1=O` (stereo not given) the figure was -28.6%; with `Cc1ccc(F)cc1S(=O)(=O)N(C)CC(N)=O`, -5.32%.
With `CCc1ncc2c(n1)CN(Cc1nc(-c3ccsc3)oc1C)CC2` the figure was 25.2%; with `CCn1ccnc1CN(C)CC1CCCN1c1cccnn1` (stereo not given), -26.1%; with `CC(C)Oc1ncc(C(=O)N2CCC(NC(=O)C3CC3)CC2)cc1Cl`, -46.9%.
With `NC(=O)C1CCN(c2nc3nccc(-c4ccccc4)c3c(=O)[nH]2)CC1`, the Percent Effect was -30.6%.
Regarding `COc1ncccc1NC(=O)NC1CCOc2ccccc21` (stereo not given), the Percent Effect was -5.5%.
Consider `CC1(C)Cc2ccccc2-c2nc(NCCO)[nH]c(=O)c21`, for which the Percent Effect turned out to be 0.00332%.
With `COc1cccc(COCC(=O)N2CCCC(n3ccnc3)C2)c1` (stereo not given) the figure was 23.8%.
The same measure for `c1cncc(COCc2nnc3n2CCN(Cc2ccoc2)C3)c1`: -40.3%.

Source of the values: ChEMBL document CHEMBL3988442, “University of Dundee, Small-Polar-MMV Screening Library” (2021).
